Experimental data reported in PubChem BioAssay (NCI).
This is part of a sample that, as a whole, favours compounds with a hit. Of some 83,000 tested, about 20% had one in any assay.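 A percent growth of 40 corresponds to 60% growth inhibition; 0 means no net growth; -100 means all cells died. Active threshold: below 10.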 Values without a mark were called inactive. Active and inactive are the calls of the source.

Assays:
Assay in all cases: NCI-60 one-dose screen, 48 h (100 = growth as untreated, 0 = no growth, -100 = all killed)
NCI-H460 lung = conditions: 10 µM unless noted
786-0 renal = conditions: 10 µM unless noted
COLO 205 colon = conditions: 10 µM
MALME-3M melanoma = conditions: 10 µM unless noted
RXF 393 renal = conditions: 10 µM unless noted
SF-539 CNS = conditions: 10 µM unless noted
UACC-257 melanoma = conditions: 10 µM unless noted
HT29 colon = conditions: 10 µM unless noted
SK-MEL-5 melanoma = conditions: 10 µM unless noted
SK-MEL-2 melanoma = conditions: 10 µM unless noted
UO-31 renal = conditions: 10 µM unless noted
TK-10 renal = conditions: 10 µM unless noted
ACHN renal = conditions: 10 µM unless noted
A498 renal = conditions: 10 µM unless noted
HL-60(TB) leukemia = conditions: 10 µM unless noted
MOLT-4 leukemia = conditions: 10 µM
T-47D breast = conditions: 10 µM unless noted
SW-620 colon = conditions: 10 µM unless noted
HCC-2998 colon = conditions: 10 µM unless noted
SF-295 CNS = conditions: 10 µM unless noted

Structure (SMILES)	growth (NCI-H460 lung)	growth (786-0 renal)	growth (COLO 205 colon)	growth (MALME-3M melanoma)	growth (RXF 393 renal)	growth (SF-539 CNS)	growth (UACC-257 melanoma)	growth (HT29 colon)	growth (SK-MEL-5 melanoma)	growth (SK-MEL-2 melanoma)	growth (UO-31 renal)	growth (TK-10 renal)	growth (ACHN renal)	growth (A498 renal)	growth (HL-60(TB) leukemia)	growth (MOLT-4 leukemia)	growth (T-47D breast)	growth (SW-620 colon)	growth (HCC-2998 colon)	growth (SF-295 CNS) [%]
CNC(=O)Oc1ccccc1	104%	104%	104%	105%	112%	107%	102%	118%	97.1%	118%	98.8%	122%	105%	120%	120%	106%	133%	101%	119%	
CC1(C)N=C(N)N=C(N)N1c1ccc(CNC(=O)Nc2ccc(S(=O)(=O)F)c(Cl)c2)c(Cl)c1	7.59% (active)	30.8%	37.1%	54.5%	50.6%	24.9%	23%	7.61% (active)	24.1%	49.7%	88.2%	22.6%	52.9%	61.3%	21.8%	22.1%	60.3%	12.5%	39.7%	
O=S(=O)(F)c1ncnc2nc[nH]c12	103%	97.6%	115%	100%	101%	88.1%	105%	101%	96.2%	85.8%	66.9%	103%	98.1%	97.2%	97.2%	89.2%	91.3%	95.4%	101%	104
COc1cc2c(cc1OC)CN(C)C(C)C2 (centres undefined)	106%	101%	102%	95.9%	118%	105%	104%	93.2%	101%	100%	93%	101%	106%	84%	87.9%	113%	97.3%	100%	97.5%	99
Cc1cc(N(CCCl)CCCl)ccc1C=Nc1ccc2ccccc2c1	26%	75.5%	87.4%	84.9%	71.5%	69%	37.8%	92%	74.6%	145%	50.8%	73%	57%	-77.9% (active)	46%	43.7%	5.25% (active)	84.9%	94.5%	
O=[N+]([O-])c1cccc([As]=[As]c2cccc([N+](=O)[O-])c2)c1 (centres undefined)	-65.7% (active)	-93% (active)	-81.2% (active)	-89.1% (active)	-96.1% (active)	-99.7% (active)	-94.4% (active)	-61.6% (active)	-100% (active)	-91.4% (active)	-98.7% (active)	-98.4% (active)	-100% (active)	-98.8% (active)	-57% (active)	-37.4% (active)	-58.3% (active)	-68.8% (active)	-90.6% (active)	
CC1(C)N=C(N)N=C(N)N1c1ccc(OCCCCNC(=O)c2ccc(S(=O)(=O)F)cc2)c(Cl)c1	19.8%	40.9%	61.7%	71.3%	76.3%	64.9%	54.7%	27.6%	51.4%	82.4%	77%	57.9%	96.9%	105%	36.2%	57.9%	104%	35.1%	83.1%	
Nc1ccc(N)c2c1Oc1ccccc1O2	117%	93.2%	106%	111%		89.1%	102%	110%	72.6%	95.9%	134%	131%	94.7%	92.9%	69.4%	81.6%	98.1%	102%	108%	101
